Compound activity deposited in PubChem BioAssay by National Center for Advancing Translational Sciences (NCATS).
Sampled rows, rich in hits. Any-hit rate of the full collection: about 11%.
Tau FP inhib – inhibitors of human tau fibril formation; P10636; K18 P301L tau heparin fibrillization, Alexa594 FP, 6 h; Potency, µM (titrated, usually from 57.7 µM), hits mostly inhibitors; 280,000 compounds, 0.39% hits; AID 1468; also: nearly all actives have a fitted effect of over 55% in size
Target sequence (P10636 561-689 P618L limits assumed): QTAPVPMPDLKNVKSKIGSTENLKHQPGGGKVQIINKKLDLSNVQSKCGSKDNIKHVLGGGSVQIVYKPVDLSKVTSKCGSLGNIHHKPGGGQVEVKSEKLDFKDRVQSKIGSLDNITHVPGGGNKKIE
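Recombinant K18 P301L […], labeled with Alexa 594 at 0.24 uM over 15 uM unlabeled; heparin inducer 20 uM final; 37 C, 6 hr; FP endpoint.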
Sfp PPTase inh – inhibitors of Bacillus subtilis Sfp phosphopantetheinyl transferase. Q9F4F7. Biochemical Sfp PPTase activity, qHTS. Potency, µM, actives largely listed as inhibitors. 310,000 compounds, 3.5% hits. AID 1490;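 also: the enzyme is Sfp with the accession as filed and its product quenches rhodamine fluorescence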
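Fluorescence-quenching assay: 15 nM Sfp-PPTase preincubated 15 min at room temperature with compound, then 5 uM rhodamine-CoA and 12.5 uM BHQ-2-labelled YbbR peptide added. Fluorescence (ex 525/em 598 nm) read at start and after 30 min; difference gives rate.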
G9a block – G9a (human) methyltransferase inhibition; Q96KQ7; Potency, µM (highest dose often 102 µM), actives largely listed as inhibitors; 350,000 compounds, 8.8% hits; G9a H3K9 monomethylation, AlphaScreen, 2 h; also: nearly all actives have a fitted effect of over 75% in size
Target sequence (Q96KQ7 913-1193 limits assumed): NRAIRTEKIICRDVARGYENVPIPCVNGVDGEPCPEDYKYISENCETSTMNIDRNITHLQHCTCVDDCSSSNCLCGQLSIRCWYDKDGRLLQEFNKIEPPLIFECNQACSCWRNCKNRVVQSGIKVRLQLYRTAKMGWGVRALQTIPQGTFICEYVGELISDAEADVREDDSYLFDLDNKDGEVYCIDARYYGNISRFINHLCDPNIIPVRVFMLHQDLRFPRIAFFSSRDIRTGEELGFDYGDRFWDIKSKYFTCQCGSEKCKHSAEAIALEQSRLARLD
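AlphaScreen read-out: biotin-H3K9 peptide (500 nM) methylation by 20 nM enzyme with 20 uM SAM, 2 h at room temperature after 15 min compound preincubation; anti-monomethyl H3K9 antibody plus donor/acceptor beads, 10 min dark.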
Tau fluor counter – counter-screen for tau fibril formation inhibitors. Potency, µM (series often up to 57.7 µM). 280,000 compounds, 0.93% hits. tau K18 P301L Alexa594 fluorescence, heparin fibrillization; also: nearly all actives have a fitted effect of over 55% in size
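Human tau K18 P301L (15 uM unlabeled, 0.24 uM Alexa 594-labeled) in 100 mM sodium acetate pH 7 with 20 uM heparin, 6 hr at 37 C. ThT 30 uM added, 1 hr ambient; Alexa 594 FP and total fluorescence read at 555/632 nm.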
FBPA coupling cs – counter-screen for Giardia aldolase inhibitors: coupling enzyme system | coupling enzyme system counterscreen, AmpLite Red fluorescence | activity change, negative = inhibition, % at 58.2 µM, hits read low | 290,000 compounds, 0.67% hits | AID 2472; in the data active = activity change below about -30%
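Counterscreen lacking aldolase: glyceraldehyde-3-phosphate coupling-enzyme reagent preincubated 10 min at RT with compound (at 57.5 uM final), then substrate/coupling system with AmpLite Red added; fluorescence read at 525/598 nm after 20 min RT.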
Tau fibril ThT – blocks human tau fibril formation measured by thioflavin T; recombinant tau K18 P301L, heparin-induced fibrillization, ThT fluorescence; 270,000 compounds, 2.1% hits; AID 1460; P10636; Potency, µM (top dose mostly 57.4 µM), actives largely listed as inhibitors; also: nearly all actives have a fitted effect of over 55% in size
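Using a mix of unlabeled (15 uM) and Alexa 594-labeled (0.24 uM) tau K18 P301L, heparin-triggered fibrillization over 6 hr at 37 C was scored by ThT fluorescence.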
Tau fibril TEM – Inhibits tau K18 fibrillization by TEM grading | shares compounds with Tau fibril ThT | recombinant tau K18 P301L fibrillization, TEM grading; active compounds read high | fibril grade (0 = clumped fibrils, 4 = only tiny pieces) (concentration not given with the values) | 45 compounds, 70% hits | AID 1719;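 active = compounds whose electron micrographs showed tau fibrils broken into shorter filaments or fragments, graded high on fibril breakup; inconclusive = micrographs gave an unclear fibril picture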
tau sediment – tau fibrillization inhibition by sedimentation; AID 1720; 110 compounds, 50% hits; recombinant tau K18 P301L (four-repeat tau fragment), sedimentation SDS-PAGE densitometry; inhibition, % at 100 µM; shares compounds with Tau fibril ThT; in the data active = inhibition above about 40%; inconclusive = no clear call, values can overlap the other calls; inactive = below about 18%
A number is an active result; – = inactive; ? = inconclusive; · = no result given; ! = repeats disagree; [ ] = another dose, or the depositor's remark. Unless noted, calls follow the shape of the dose curve; as a rule, active = well fitted curve in the direction sought with a large enough effect; inconclusive = small, poorly fitted or top-dose-only effect, or another doubt; inactive = no such curve, though single readings can be large; an effect the other way counts as inactive or inconclusive.

SMILES | Tau FP inhib | Sfp PPTase inh | G9a block | Tau fluor counter | FBPA coupling cs | Tau fibril ThT | tau sediment | others
Cc1ccc2cccc(NC(=O)c3cccc4c(Br)cccc34)c2n1 | – | · | – | – | · | – | ·
CCOC(=O)c1nn(-c2ccccc2)c(=O)c2c(NC(C)=O)scc12 | – | – | – | – | – | – | –
CC(C)OC(=O)[C@@H]1CC[C@H](C)[C@@H](CCCCO)O1 | – | – | · | – | – | – | ·
CCc1ccc(-n2c(=O)c3c(C)c(C)sc3n(CC(=O)NCc3ccc(C)cc3)c2=O)cc1 | – | · | – | – | · | – | ·
NC[C@H](O)c1ccc(O)c(O)c1 | 6.3µM! | ? | 9.5µM | ? | -40 | 4µM! | 75 | Tau fibril TEM=3
Cn1[nH]c(CSc2ccc(Cl)cc2)cc1=O | ? | – | – | ? | – | ? | –
COc1ccccc1CNc1cc(-c2ccccc2OC)ncn1 | · | – | –[0.501 µM] | · | – | · | ·
CN(C)c1ccc(-c2cc[nH]c(=O)c2N)cc1 | · | · | · | · | · | · | 68 | Tau fibril TEM=3
NC[C@@H](O)c1ccc(O)c(O)c1 | ? | ? | ? | – | -36! | ? | –
Clc1ccc(-c2noc(-c3cccnc3N3CCN(c4ccccc4)CC3)n2)cc1 | – | · | – | – | · | – | ·
CCOC(=O)c1[nH]ncc1CN1CCC(Cc2cccc(OC)c2)(C(=O)OCC)CC1 | – | – | – | – | – | – | ·
Cc1cccc(C(=O)Nc2c(-c3ccc(F)cc3)nc3ccccn23)c1 | – | · | – | – | · | – | ·
O=C(Cc1ccccc1)Nc1sc2c(c1C(=O)Nc1ccc(Cl)cc1)CCCC2 | ? | · | 0.32µM | – | · | 8.9µM | 61 | Tau fibril TEM=2
Cc1ccc(CNC(=O)Cn2cc(S(=O)(=O)Cc3ccccc3F)c3ccccc32)cc1 | – | · | – | ? | · | – | ·
COC(=O)c1ccc(COC(=O)C(NC(=O)Cc2ccccc2)C(C)C)cc1 (stereo not drawn) | · | · | – | · | · | · | ·
O=S(=O)(c1ccc(N=C2NN=C(c3cc(F)ccc3F)CS2)cc1)N1CCOCC1 | ? | – | – | ? | – | 6.3µM | 44 | Tau fibril TEM=3
CCc1ccccc1NC(=O)Cn1c(=O)n(CCCS(=O)(=O)C2CCCCC2)c(=O)c2ccccc21 | – | · | – | – | · | – | ·
Cc1cccc(OCCSc2nc3ccc(NC(=O)COc4ccccc4F)cc3s2)c1 | ? | · | – | ? | · | ? | ·
CC(=O)NS(=O)(=O)c1ccc(NC(=O)c2cc3c(=O)n4ccccc4nc3s2)cc1 | – | – | · | – | – | – | ·
O=S(=O)(c1ccc(NC(=S)N/N=C/c2ccc(N3CCOCC3)cc2)cc1)N1CCOCC1 | – | – | – | ? | – | ? | –
Cc1ccc(-c2c(C(=O)Nc3ccc(F)c(F)c3)oc(=O)c3ccccc23)cc1 | – | · | – | – | · | – | ·
COc1ccc2c(c1)c(CC(=O)N1CCOCC1)c(C)n2C(=O)c1ccc(Cl)cc1 | – | – | –[12.7 µM] | – | – | – | –
Nc1scc2c(C(=O)N3CCOCC3)nn(-c3ccccc3)c(=O)c12 | · | · | · | · | · | · | 89
CN(C)C(=O)c1ccc(-c2cc[nH]c(=O)c2N)cc1 | · | · | · | · | · | · | 48 | Tau fibril TEM=–
Nc1nn(-c2ccccc2)c(=O)c2c(N)scc12 | · | · | · | · | · | · | 86
SMILES | Tau FP inhib | Sfp PPTase inh | G9a block | Tau fluor counter | FBPA coupling cs | Tau fibril ThT | tau sediment | others
Nc1c(-c2ccncc2)cc[nH]c1=O | · | · | · | · | · | · | 55 | Tau fibril TEM=–
Nc1scc2c(CO)nn(-c3ccccc3)c(=O)c12 | · | · | · | · | · | · | 81
NC(=O)c1nn(-c2ccccc2)c(=O)c2c(N)scc12 | · | · | · | · | · | · | 89
Cn1c(=O)c2c(SCC(=O)N3CCCCC3)nc(-c3ccccc3F)nc2n(C)c1=O | · | – | · | · | · | · | ·
CN(c1ccccc1)S(=O)(=O)c1nnc(NC(=O)COc2ccccc2)s1 | ? | – | ? | ? | · | ? | ?
CCCc1cc(=O)oc2cc(OCc3nn[nH]n3)ccc12 | – | – | ? | – | – | – | ·
O=C(OC(C(=O)Nc1ccc(Cl)c(C(F)(F)F)c1)c1ccccc1)C1=COCCO1 (stereo not drawn) | ? | – | – | ? | – | – | ·
